ALOX12 inh: blocks human arachidonate 12S-lipoxygenase; P18054; purified 12hLO, xylenol orange hydroperoxide absorbance; Potency, µM (series often up to 108 µM), hits mostly inhibitors; 1.1% of 580,000 active; AID 1671190
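Purified human 12hLO (150 nM final) in 25 mM Hepes, 0.01% Triton X-100, pH 7.0 was preincubated 15 min at room temperature with compound. Then 40 uM arachidonic acid was added, 30 min. Hydroperoxide was read by Fe-XO absorbance ratio 573/405 nm.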
VDR inh: inhibitors of human vitamin D receptor | P11473 | VDR-SRC2-3 peptide fluorescence polarization, 2 h | Potency, µM, most hits filed as inhibitors | 0.93% of 400,000 active
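Fluorescence polarization assay measuring small-molecule disruption of VDR binding to the coregulator peptide SRC2-3. Compounds were pin-transferred (23 nl) into the reagent mix and incubated 2 h at room temperature before reading.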
PLK1 PBD inh: blocks phosphopeptide binding to human PLK1 polo-box domain; P53350; Plk1 PBD binding of FITC phosphopeptide, fluorescence polarization; Potency, µM, most hits filed as inhibitors; 2.8% of 360,000 active; AID 720504; further: series mostly up to about 57 µM; nearly all actives have a fitted effect of over 65% in size
GCN5L2 inh: blocks human GCN5L2 histone acetyltransferase | AID 504327 | GCN5L2 HAT assay, ThioGlo1 CoA-SH fluorescence | Potency, µM (doses to about 58.9 µM), most hits filed as inhibitors | 0.21% of 390,000 active
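Titration-based screen in which CoA formation is detected via maleimide probe ThioGlo1 (50uM) turning fluorescent on thiol reaction; substrates H3(1-25) 75uM and acetyl-CoA 70uM, GCN5L2 20nM, 20 min incubation at room temperature.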
Numbers stand for hits; 0 = inactive; ? = inconclusive; - = no result given; [ ] = dose if it differs, or a comment. Rows were chosen to be rich in hits. Some 3% of all compounds tested hit in one or more screens of this group. The call rests on the fitted dose curve; in most records, active means well fitted curve in the direction sought with a large enough effect; inconclusive means small, poorly fitted or top-dose-only effect, or another doubt; inactive means no such curve, though single readings can be large; an effect the other way counts as inactive or inconclusive.

SMILES	ALOX12 inh	VDR inh	PLK1 PBD inh	GCN5L2 inh
CN(C)/N=C/c1ccc(P(c2ccc(/C=N/N(C)C)o2)c2ccc(/C=N/N(C)C)o2)o1	39.8µM	0	0	0
COc1cccc(/C=C(\C#N)c2ccccc2)c1OC(C)C	0	-	-	-
Cc1ccc(S(=O)(=O)N2CCCC(C(=O)O)C2)s1 (stereo not drawn)	0	0	30µM	0
CCOc1ccc(NC(=O)CCC2CCN(c3cc(NC4CC4)ncn3)CC2)cc1	0	-	-	-
CCOc1cc(C2C(C(=O)c3ccc(C)o3)=C(O)C(=O)N2CCc2ccccc2)ccc1O (stereo not drawn)	8.9µM	0	0	?
O=C(C=Cc1ccccc1)c1cccs1	0	56.2µM	0	-
O=C(Nc1ccc(CN2CCOCC2)cc1)c1cccc(-c2cc3ccccc3oc2=O)c1	0	0	0	0
Fc1ccc(CN2CCCN(Cc3nc(-c4ccc5c(c4)OCO5)no3)CC2)cc1	0	0	0	0
CC(C)Cn1c(-c2ccc(F)cc2)n[nH]c1=S	?	0	0	0
COC(=O)c1cc(S(=O)(=O)N(C)CC(=O)N2CCN(c3ccc(C(C)=O)cc3)CC2)cn1C	0	-	-	-
NC(=O)C(=O)N/N=C/C1CCCCC1	0	-	-	-
CCCCc1ccc(NC(=S)Nc2ccc(Nc3ccc(OC)cc3)cc2)cc1	35µM	0	15µM	0
O=C(NCCc1ccccc1)Nc1ccc2c(c1)OCO2	0	0	0	0
O=C(/C=C/c1cn(-c2ccccc2)nc1-c1cccnc1)c1ccco1	0	50.1µM	0	0
Cc1ccc(/C=N/n2c(C)nnc2C)s1	0	0	26.7µM	0
CCOC(=O)C1=CC[C@@H](c2ccccc2)N(S(=O)(=O)c2ccc(C)cc2)[C@@H]1C#N	?	-	15µM	-
CC(=O)Oc1ccc(/C=C2/C(=O)N(c3ccccc3)N=C2C)cc1	?	?	2.12µM	0
CN1CCC(N(C)C(=S)NC(=O)c2cc(-c3cccc(Br)c3)nc3ccccc23)CC1	?	0	21µM	0
CCOC(=O)c1sc(=S)n(-c2ccc(OC)cc2)c1C	0	0	0	0
Cc1ccc(S(=O)(=O)NN=C2C(=O)C3CCC2C3Cl)cc1 (stereo not drawn)	10µM	0	0	-
COc1ccc(S(=O)(=O)Nc2nc(C(F)(F)F)cs2)cc1	?	0	0	0
Cc1ccc(OC(=O)CN2C(=O)c3ccccc3C2=O)cc1C	0	0	0	0
CCCNC(=O)C1(C)CCN(CCC(=O)c2ccc(Br)cc2)C1 (stereo not drawn)	?	-	10.6µM	-
N#Cc1ccccc1CN1CCCCCNC(=O)[C@@H]2CCC[C@@H]21	0	-	-	-
CCOC(=O)c1c(NC(=O)COc2ccccc2Br)sc2c1CCCCC2	0	89.1µM	-	0
SMILES	ALOX12 inh	VDR inh	PLK1 PBD inh	GCN5L2 inh
O=C(Nc1nccs1)C1CCCN(S(=O)(=O)c2cccnc2)C1 (stereo not drawn)	0	0	21µM	0
Cc1c(C)c2cc(Cl)c(O)c(CN3CCN(C)CC3)c2oc1=O	0	0	0	25.1µM
CCOC(=O)C(CS)NCCN[C@@H](CS)C(=O)OCC (stereo partly drawn)	-	28µM	-	20µM
CCCN(CCC)C(=O)c1cc([N+](=O)[O-])cc2c1-c1ccc([N+](=O)[O-])cc1C2=C(C#N)C#N	0	39.8µM	?	?
COc1ccc(OC)c(NC(=O)[C@H]2C[C@H]([C@@H](C)O)N[C@]23C(=O)Nc2c(C)cc(Cl)cc23)c1	0	-	-	-
c1ccc(Nc2nc(N3CCCC3)nc(N3CCCC3)n2)cc1	0	0	0	0
CCOC(=O)/C(C#N)=C/c1ccc(Br)s1	0	-	-	-
CC(NC(=O)C1CCCC1)c1ccc(Cl)s1 (stereo not drawn)	0	-	-	-
Cc1nn(-c2ccc(C(C)(C)C)cc2)c(C)c1[C@@H]1C=C[C@@H](NCc2ccco2)C1	0	-	-	-
COc1ccc(S(N)(=O)=O)cc1C(=O)NNC(=O)C1COc2ccccc2O1 (stereo not drawn)	0	0	0	0
CC(C)(C)c1ccccc1NC(=O)CSc1ncnc2ccccc12	0	-	-	-
COc1ccc(F)cc1-c1ccc(COc2ccc3c(cnn3CCC(=O)O)c2)cc1	35.5µM	-	-	-
Cc1ccc(-c2csc(N)c2C#N)c(C)c1	22.4µM	-	-	-
COc1ccc(NC(=O)NCc2ccco2)c(OC)c1	0	?	12µM	0
COc1ccc(C(C[N+](=O)[O-])c2c(C)cc3ccccn23)cc1 (stereo not drawn)	?	0	0	0
O=C1NC[C@H](Cc2ccc(O)cc2)N(C[C@@H]2CCCN2C[C@H](Cc2ccccc2)N2C[C@H](Cc3ccc(O)cc3)N(CC3CCCCCC3)C(=O)C2=O)C1=O	25.1µM	-	0	-
CCOC(=O)c1cc(-c2ccc(/C=C3/C(=O)N(c4ccc(C(=O)O)cc4)N=C3C)o2)ccc1Cl	0	?	0.844µM	0
Nc1nnc(SC2CC(=O)N(c3ccccc3)C2=O)s1 (stereo not drawn)	0	0	30µM	0
CCOC(=O)Cc1csc(NC(=O)Nc2ccc(OC(F)(F)F)cc2)n1	0	0	0	?
COC(=O)c1ccc2ccccc2c1OS(=O)(=O)c1ccc(S(C)(=O)=O)cc1	0	-	-	-
O=C(c1cc(F)c(F)cc1Cl)N1CCN(c2ncccn2)CC1	0	0	0	0
Cc1cc(C)n(CC(=O)Nc2ccc(C(=O)NCc3ccco3)cc2)c(=O)c1C#N	0	-	-	-
COc1ccc(/C=C/C(=O)OCC(=O)NCCC2=CCCCC2)cc1	0	0	0	0
COc1ccc(N(C(C)C(=O)N/N=C/c2ccc(OC)c(OC)c2)S(C)(=O)=O)cc1 (stereo not drawn)	0	0	30µM	0
NC(=O)CN1CCN(c2nc(-c3ccc(F)cc3)cs2)CC1	0	0	30µM	0
SMILES	ALOX12 inh	VDR inh	PLK1 PBD inh	GCN5L2 inh
c1csc(CNc2nc(-c3ccc4c(c3)OCO4)nc3ccccc23)c1	11µM	?	-	0
O=C(COC(=O)/C=C/c1ccc(Cl)cc1)NCCN1C(=O)CSC1=O	0	0	17µM	0
Cc1ccc(S(=O)(=O)N(Cc2cccnc2)C2CC2)cc1F	0	-	-	-
COc1ccc(NC(=S)NC23CN4CN(CN(C4)C2)C3)c(OC)c1	0	0	0	0
CC(C)CSc1nc2c(c(=O)[nH]c(=O)n2C)n1CC(O)COc1cccc2ccccc12 (stereo not drawn)	?	?	11µM	0
CC(=O)Nc1ccc(S(=O)(=O)Nc2ccc3c(c2)N(S(C)(=O)=O)CC3)cc1	0	-	-	-
NC(=O)CC(c1ccccc1)c1ccc2c(c1)OCO2 (stereo not drawn)	0	0	0	0
N#Cc1ccccc1Sc1ccccc1N	0	0	0	0
Cc1cccc2c3c([nH]c12)CCNC3	0	?	24µM	0
CCc1ccc(C(=O)NC(C)C2CCCO2)s1 (stereo not drawn)	0	-	-	-
O=C(c1ccccc1F)N1CCN(c2cnn(-c3cccc(Cl)c3)c(=O)c2Cl)CC1	0	0	27µM	0
Cc1cc(C)c(NC(=O)CCCCCNC2CCCCC2)c(C)c1	0	0	27µM	0
COC(=O)C1=C(C)N(Cc2ccc(F)cc2)C(=S)NC1c1ccc(Cl)cc1 (stereo not drawn)	40µM	-	-	-

Source: PubChem BioAssay (National Center for Advancing Translational Sciences (NCATS))
